Assay [1] is described as follows: Caspase-3/7 induction in HepG2 cells by small molecules, qHTS assay (AID 1346978). Note: nearly all actives have a fitted effect of over 15% in size. The essentials: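 Wild-type HepG2 cells (2,000/well) were settled 5 h at 37 C, 5% CO2, then exposed to compounds in DMSO for 17 h. Caspase-3/7 activity was read by luminescence 30 min after adding Caspase-Glo 3/7 reagent at room temperature.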
In general terms: qHTS replaces the single test concentration by a dilution series.

Assay [2] in a line: Caspase-3/7 induction in CHO-K1 cells by small molecules, qHTS cell viability counter screen (AID 1346979). Note: nearly all actives have a fitted effect of over 35% in size. A digest of the protocol:
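Multiplexed with Caspase-Glo 3/7 in CHO-K1 cells, this counter screen added CellTiter-Fluor after 16hr of compound exposure and recorded fluorescence 1hr later.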

Assay [3] is described as follows: Caspase-3/7 induction in CHO-K1 cells by small molecules, qHTS assay (AID 1346980). Note: nearly all actives have a fitted effect of over 15% in size. A digest of the protocol: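 Wild-type cells were seeded at 1,500 per well and settled 5 hr at 37 C, 5% CO2, then exposed to DMSO-dissolved compounds for 17 hr. Caspase-Glo 3/7 reagent was added, and luminescence was read after 30min at room temperature.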
Assay [4] can be described thus: Caspase-3/7 induction in HepG2 cells by small molecules, qHTS cell viability counter screen (AID 1346981). Note: series mostly up to about 92 µM; nearly all actives have a fitted effect of over 30% in size. A digest of the protocol:
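In this quantitative HTS counter screen, compounds delivered in DMSO were left on unmodified HepG2 cells for 16 hr at 37 C. Viability was then determined fluorometrically with CellTiter-Fluor, in parallel with caspase-3/7 induction in the same wells.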

The target of assay [5] is Nuclear receptor subfamily 1 group I member 2 (Homo sapiens) (UniProt O75469). The assay can be described thus: Human pregnane X receptor (PXR) small molecule agonists, qHTS assay (AID 1346982). Note: potency is the fitted concentration of half-maximal effect; nearly all actives have a fitted effect of over 35% in size. A digest of the protocol:
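Reporter HepG2 cells expressing PXR-Luc are cultured in charcoal-stripped FBS (5%), treated with compounds for 24 hr at 37 C, and assayed by ONE-Glo luminescence after 30 min at room temperature.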

Assay [6] addresses Acetylcholinesterase (Homo sapiens) (UniProt P22303). The assay can be described thus: Acetylcholinesterase (AChE) small molecule antagonists: colormetric cell-based qHTS assay (AID 1347395; calls by dose curve; note: nearly all actives have a fitted effect of over 30% in size; note: potency is the fitted concentration of half-maximal effect). The essentials: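 In this cell-based qHTS, attached SH-SY5Y cells were treated with test chemicals for 30 min, after which acetylthiocholine hydrolysis was followed by DTNB colour development over 90 min at 37 C.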

Assay [7] shares this target. In words: Acetylcholinesterase (AChE) small molecule antagonists: enzyme-based qHTS assay (AID 1347397; calls by dose curve; note: nearly all actives have a fitted effect of over 55% in size; note: potency is the fitted concentration of half-maximal effect). The settings on record: Potency: AChE enzyme activity inhibition. The essentials: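 Tox21 library chemicals are tested in qHTS format against recombinant human AChE. The enzyme, dispensed at 50 mU/mL, sits with compound for 30 min at room temperature. A DTNB–acetylthiocholine cocktail follows, and colour is read after 10 min.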

For assay [8] the target is unchanged. In words: Acetylcholinesterase (AChE) small molecule antagonists: fluorescence cell-based qHTS assay (AID 1347398; calls by dose curve; note: nearly all actives have a fitted effect of over 50% in size; note: potency is the fitted concentration of half-maximal effect). The settings on record: Potency: AChE activity. A digest of the protocol: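 Cellular AChE inhibition: SH-SY5Y cells treated with test chemical for 30 min at 37 C, then acetylthiocholine hydrolysis followed over 40 min at room temperature via thiocholine-reactive Thiolite Green fluorescence (490/520 nm).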

Assay [9] shares this target. The assay can be described thus: Acetylcholinesterase (AChE) small molecule antagonists: enzyme-based qHTS assay with human liver microsomes (AID 1347399; calls by dose curve; note: nearly all actives have a fitted effect of over 60% in size). The settings on record: Potency: qHTS inhibition. A digest of the protocol:
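Recombinant human AChE (50 mU/mL in the enzyme mix) and human liver microsomes (0.25 mg/mL final) were preincubated with compound and NADPH (0.25 mg/mL final) for 30 min at 37 C. Acetylthiocholine/DTNB was then added; thiocholine was read colorimetrically after 10 min at room temperature.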

Assay [10] addresses Cytochrome P450 2D6 (Homo sapiens) (UniProt P10635). The assay can be described thus: Cytochrome P450 Family 2 Subfamily D Member 6 (CYP2D6) small molecule antagonists: luciferase reporter qHTS assay (AID 1671196). Note: nearly all actives have a fitted effect of over 50% in size. Note: potency is the fitted concentration of half-maximal effect. The essentials:
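Test chemicals meet CYP2D6 plus proluciferin substrate (10 min, RT); NADPH regenerating solution then drives turnover for 1 h. Detection reagent halts the reaction; luminescence measured after 20 min.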
For orientation: A reporter such as luciferase makes a cellular process visible.

Assay [11] deals with Cytochrome P450 2C19 (Homo sapiens) (UniProt P33261). The assay can be described thus: Cytochrome P450 Family 2 Subfamily C Member 19 (CYP2C19) small molecule antagonists: luciferase reporter qHTS assay (AID 1671197). Note: nearly all actives have a fitted effect of over 65% in size. Note: potency is the fitted concentration of half-maximal effect. A digest of the protocol:
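Quantitative high-throughput screen of the Tox21 library using CYP2C19 with proluciferin substrate. Reaction: NADPH regeneration, 37C, 1 h, after 10 min compound preincubation at room temperature. Readout: luminescence.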

The target of assay [12] is Cytochrome P450 1A2 (Homo sapiens) (UniProt P05177). In words: Cytochrome P450 Family 1 Subfamily A Member 2 (CYP1A2) small molecule antagonists: luciferase reporter qHTS assay (AID 1671199). Note: nearly all actives have a fitted effect of over 50% in size. Note: potency is the fitted concentration of half-maximal effect. The essentials:
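Steps: enzyme-substrate mix dispensed; test compounds and furafylline control pinned in; 10 min room temperature; NADPH regeneration solution added, 1 h; reaction stopped with luciferin detection reagent; luminescence read after 20 min.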

Assay [13] addresses Cytochrome P450 3A4 (Homo sapiens) (UniProt P08684). In words: Cytochrome P450 Family 3 Subfamily A Member 4 (CYP3A4) small molecule antagonists: luciferase reporter qHTS assay (AID 1671201). Note: series mostly up to about 120 µM; nearly all actives have a fitted effect of over 50% in size. The essentials: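 Room-temperature assay throughout: 10 min compound–enzyme/substrate preincubation, 1 h reaction after NADPH regeneration solution, 20 min detection. Luciferin formed from proluciferin substrate is quantified by luminescence.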

For assay [14], the target named is Nuclear receptor subfamily 1 group I member 2 (Rattus norvegicus) (UniProt Q9R1A7). The assay can be described thus: Rat pregnane X receptor (rPXR) activation by small molecules, qHTS assay (AID 1346983). Note: potency is the fitted concentration of half-maximal effect; nearly all actives have a fitted effect of over 20% in size. As to conditions: rPXR luciferase reporter cells, One-Glo luminescence, 24 h; max activation: hits give high values. The essentials:
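Cell-based rPXR luciferase reporter assay, 2,000 cells per well, rested 5hr at 37 C before compound addition in DMSO, then 24 hr at 37 C. One-Glo reagent was added and luminescence read after 30 min at room temperature.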

In assay [15] the target is Nuclear receptor subfamily 1 group I member 2 (Homo sapiens) (UniProt O75469). The assay can be described thus: CYP3A4 induction through human pregnane X receptor (PXR) by small molecules, qHTS assay (AID 1346984). Note: nearly all actives have a fitted effect of over 40% in size. The essentials: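 Induction measured in HepG2-based DPX-2 cells co-expressing human PXR and a CYP3A4 promoter-driven luciferase. After a 24-hour compound exposure, cells received CYP3A4 luciferin substrate at 3uM final for 3 hours, and light output was then recorded.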

Assay [16] has the same target. The assay can be described thus: Human pregnane X receptor (PXR) activation by small molecules, qHTS assay (AID 1346985). Note: potency is the fitted concentration of half-maximal effect; nearly all actives have a fitted effect of over 40% in size. The essentials:
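DPX-2 cells (HepG2 co-transfected with a PXR response element and a CYP3A4-promoter luciferase construct) were seeded at 2,000 per well, rested 5 hr at 37C, then exposed to DMSO-dissolved compounds for 24 hr. Activation was read as luciferase luminescence.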

Assay [17] deals with Voltage-gated inwardly rectifying potassium channel KCNH2 (Homo sapiens) (UniProt Q12809). The assay can be described thus: Human Ether-a-go-go-Related Gene (hERG) channel small molecule antagonists: fluorescence cell-based qHTS assay (AID 1671200). The essentials: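 Cell line hERG-U2OS; dye FluxOR II, 1 h RT dark; Tl+ stimulus; ex 480/em 540 nm, read each second for 2 min.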
In general terms: Block of hERG is tested as a sign of cardiac risk.

The target of assay [18] is Cytochrome P450 2C9 (Homo sapiens) (UniProt P11712). The assay can be described thus: Cytochrome P450 Family 2 Subfamily C Member 9 (CYP2C9) small molecule antagonists: luciferase reporter qHTS assay (AID 1671198). The essentials:
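CYP2C9 activity was measured with a P450-Glo proluciferin substrate. Enzyme–substrate mix was held with compound for 10 min at room temperature, then NADPH regeneration solution was added for 1 h at 37C. Luciferin product was read as luminescence.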

Records with an inconclusive call do not appear. Calls of active or inactive are those of the source. Unless noted, calls come from the whole dose curve; as a rule, active = well fitted curve in the direction sought with a large enough effect in the repeat runs; inconclusive = weak or mixed curves; inactive = no such curve, though single readings can be large; an effect the other way counts as inactive or inconclusive.

The values below come from PubChem BioAssay (Tox21).

Sequence of Cytochrome P450 3A4 (Homo sapiens) (P08684 whole entry, looked up): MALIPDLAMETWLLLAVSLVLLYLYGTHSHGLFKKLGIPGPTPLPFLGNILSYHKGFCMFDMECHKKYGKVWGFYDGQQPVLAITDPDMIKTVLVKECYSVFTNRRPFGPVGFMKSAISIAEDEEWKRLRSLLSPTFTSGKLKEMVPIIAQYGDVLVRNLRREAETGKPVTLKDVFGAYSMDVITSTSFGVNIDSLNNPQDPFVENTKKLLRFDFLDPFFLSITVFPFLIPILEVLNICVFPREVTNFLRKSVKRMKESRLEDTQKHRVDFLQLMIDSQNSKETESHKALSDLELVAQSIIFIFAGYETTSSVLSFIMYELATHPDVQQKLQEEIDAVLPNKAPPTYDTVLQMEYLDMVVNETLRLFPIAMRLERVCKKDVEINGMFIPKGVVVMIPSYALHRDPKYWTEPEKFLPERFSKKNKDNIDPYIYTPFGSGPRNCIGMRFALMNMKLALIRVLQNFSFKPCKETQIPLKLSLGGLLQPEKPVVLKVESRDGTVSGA
Sequence of Voltage-gated inwardly rectifying potassium channel KCNH2 (Homo sapiens) (Q12809 whole entry, looked up): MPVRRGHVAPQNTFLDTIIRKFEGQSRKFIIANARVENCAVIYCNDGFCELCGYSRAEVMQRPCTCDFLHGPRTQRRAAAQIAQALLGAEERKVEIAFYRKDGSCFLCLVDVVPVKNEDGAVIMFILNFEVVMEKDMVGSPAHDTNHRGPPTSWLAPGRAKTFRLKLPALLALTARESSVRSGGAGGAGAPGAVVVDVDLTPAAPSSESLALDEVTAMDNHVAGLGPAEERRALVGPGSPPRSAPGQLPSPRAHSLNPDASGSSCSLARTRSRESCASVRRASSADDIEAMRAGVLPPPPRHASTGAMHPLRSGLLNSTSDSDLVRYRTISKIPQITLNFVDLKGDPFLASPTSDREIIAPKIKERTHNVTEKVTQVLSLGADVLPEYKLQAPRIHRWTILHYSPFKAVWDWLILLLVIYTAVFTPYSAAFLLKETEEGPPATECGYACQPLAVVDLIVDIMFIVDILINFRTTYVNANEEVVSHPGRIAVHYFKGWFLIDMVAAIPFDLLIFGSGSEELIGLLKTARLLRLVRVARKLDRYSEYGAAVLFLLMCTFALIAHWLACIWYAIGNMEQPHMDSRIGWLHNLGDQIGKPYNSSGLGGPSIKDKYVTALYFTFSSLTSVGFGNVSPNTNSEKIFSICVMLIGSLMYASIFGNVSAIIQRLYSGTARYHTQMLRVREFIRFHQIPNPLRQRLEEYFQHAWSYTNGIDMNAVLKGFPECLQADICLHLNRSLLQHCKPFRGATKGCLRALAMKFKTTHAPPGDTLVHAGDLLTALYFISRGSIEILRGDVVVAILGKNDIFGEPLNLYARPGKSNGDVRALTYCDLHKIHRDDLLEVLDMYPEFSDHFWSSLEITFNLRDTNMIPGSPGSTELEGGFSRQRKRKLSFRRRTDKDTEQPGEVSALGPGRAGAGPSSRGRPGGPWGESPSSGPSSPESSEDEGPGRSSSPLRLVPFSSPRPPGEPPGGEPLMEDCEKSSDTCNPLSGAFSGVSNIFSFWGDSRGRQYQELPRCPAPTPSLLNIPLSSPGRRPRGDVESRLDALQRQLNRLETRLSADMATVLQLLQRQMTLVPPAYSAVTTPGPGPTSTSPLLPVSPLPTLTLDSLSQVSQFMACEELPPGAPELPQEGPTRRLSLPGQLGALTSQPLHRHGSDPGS
Sequence of Acetylcholinesterase (Homo sapiens) (P22303 whole entry, looked up): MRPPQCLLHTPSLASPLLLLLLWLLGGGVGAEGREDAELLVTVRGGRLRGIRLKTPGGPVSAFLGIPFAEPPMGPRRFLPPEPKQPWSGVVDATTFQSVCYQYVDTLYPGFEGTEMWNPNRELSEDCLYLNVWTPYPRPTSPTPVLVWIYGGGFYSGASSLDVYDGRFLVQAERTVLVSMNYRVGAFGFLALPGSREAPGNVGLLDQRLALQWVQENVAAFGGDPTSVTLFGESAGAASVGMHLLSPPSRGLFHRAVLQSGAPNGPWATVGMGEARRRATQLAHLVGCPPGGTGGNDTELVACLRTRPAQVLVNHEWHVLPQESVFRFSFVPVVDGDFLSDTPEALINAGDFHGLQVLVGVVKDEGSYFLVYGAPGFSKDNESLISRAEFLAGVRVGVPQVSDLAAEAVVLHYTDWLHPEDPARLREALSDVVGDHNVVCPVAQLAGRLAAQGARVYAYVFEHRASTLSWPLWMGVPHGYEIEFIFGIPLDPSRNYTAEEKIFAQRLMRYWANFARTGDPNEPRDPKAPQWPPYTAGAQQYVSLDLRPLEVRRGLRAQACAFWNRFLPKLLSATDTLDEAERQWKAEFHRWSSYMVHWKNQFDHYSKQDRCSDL
Sequence of Nuclear receptor subfamily 1 group I member 2 (Homo sapiens) (O75469 whole entry, looked up): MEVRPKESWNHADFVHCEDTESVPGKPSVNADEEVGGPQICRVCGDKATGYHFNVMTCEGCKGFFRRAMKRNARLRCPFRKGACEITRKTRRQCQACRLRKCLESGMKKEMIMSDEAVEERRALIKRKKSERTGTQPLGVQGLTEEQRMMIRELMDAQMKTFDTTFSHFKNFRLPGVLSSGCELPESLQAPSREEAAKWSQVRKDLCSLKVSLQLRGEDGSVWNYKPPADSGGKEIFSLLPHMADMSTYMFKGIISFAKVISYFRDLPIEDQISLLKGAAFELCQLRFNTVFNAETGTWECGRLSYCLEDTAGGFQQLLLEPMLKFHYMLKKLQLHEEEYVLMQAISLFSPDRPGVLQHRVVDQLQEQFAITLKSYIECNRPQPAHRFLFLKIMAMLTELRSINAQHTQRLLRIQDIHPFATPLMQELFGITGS
Sequence of Cytochrome P450 2D6 (Homo sapiens) (P10635 whole entry, looked up): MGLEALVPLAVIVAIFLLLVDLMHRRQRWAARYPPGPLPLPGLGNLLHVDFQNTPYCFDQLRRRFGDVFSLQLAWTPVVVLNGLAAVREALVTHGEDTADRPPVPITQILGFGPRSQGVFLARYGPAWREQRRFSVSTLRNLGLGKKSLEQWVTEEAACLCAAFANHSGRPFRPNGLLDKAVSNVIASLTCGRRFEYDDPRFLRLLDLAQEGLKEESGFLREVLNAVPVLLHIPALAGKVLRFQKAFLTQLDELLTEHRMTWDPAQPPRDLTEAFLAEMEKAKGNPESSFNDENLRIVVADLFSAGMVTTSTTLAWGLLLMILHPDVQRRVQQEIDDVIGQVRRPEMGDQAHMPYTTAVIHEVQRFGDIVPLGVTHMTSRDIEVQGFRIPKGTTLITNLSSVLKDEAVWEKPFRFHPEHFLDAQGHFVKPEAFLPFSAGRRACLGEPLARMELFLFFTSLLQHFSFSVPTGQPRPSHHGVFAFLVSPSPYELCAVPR
Sequence of Cytochrome P450 2C9 (Homo sapiens) (P11712 whole entry, looked up): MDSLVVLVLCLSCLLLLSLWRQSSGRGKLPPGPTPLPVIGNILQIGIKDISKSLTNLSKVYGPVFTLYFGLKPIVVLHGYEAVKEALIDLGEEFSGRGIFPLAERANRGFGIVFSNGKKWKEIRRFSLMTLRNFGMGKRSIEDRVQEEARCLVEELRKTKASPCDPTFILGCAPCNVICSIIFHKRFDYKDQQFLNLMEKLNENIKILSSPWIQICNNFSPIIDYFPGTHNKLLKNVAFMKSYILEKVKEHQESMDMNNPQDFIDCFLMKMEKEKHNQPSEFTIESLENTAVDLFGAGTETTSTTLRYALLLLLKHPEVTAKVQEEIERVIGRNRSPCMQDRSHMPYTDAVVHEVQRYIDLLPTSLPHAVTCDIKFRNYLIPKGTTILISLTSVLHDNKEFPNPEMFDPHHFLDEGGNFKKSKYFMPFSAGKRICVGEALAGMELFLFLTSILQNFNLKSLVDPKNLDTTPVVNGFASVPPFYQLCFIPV
Sequence of Cytochrome P450 1A2 (Homo sapiens) (P05177 whole entry, looked up): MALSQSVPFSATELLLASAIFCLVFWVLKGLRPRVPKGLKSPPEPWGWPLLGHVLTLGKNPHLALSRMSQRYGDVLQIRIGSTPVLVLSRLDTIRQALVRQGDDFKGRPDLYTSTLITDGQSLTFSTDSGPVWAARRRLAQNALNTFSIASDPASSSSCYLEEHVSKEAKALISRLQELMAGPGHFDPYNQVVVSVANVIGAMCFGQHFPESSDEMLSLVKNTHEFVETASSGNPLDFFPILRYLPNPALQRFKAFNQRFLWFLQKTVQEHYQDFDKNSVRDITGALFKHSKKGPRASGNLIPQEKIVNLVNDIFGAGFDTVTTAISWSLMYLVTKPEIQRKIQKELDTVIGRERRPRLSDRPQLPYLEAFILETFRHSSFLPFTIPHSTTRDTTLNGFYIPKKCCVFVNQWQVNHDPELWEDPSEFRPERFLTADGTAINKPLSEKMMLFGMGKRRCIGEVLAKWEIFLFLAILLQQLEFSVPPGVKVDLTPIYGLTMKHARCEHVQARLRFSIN
Sequence of Cytochrome P450 2C19 (Homo sapiens) (P33261 whole entry, looked up): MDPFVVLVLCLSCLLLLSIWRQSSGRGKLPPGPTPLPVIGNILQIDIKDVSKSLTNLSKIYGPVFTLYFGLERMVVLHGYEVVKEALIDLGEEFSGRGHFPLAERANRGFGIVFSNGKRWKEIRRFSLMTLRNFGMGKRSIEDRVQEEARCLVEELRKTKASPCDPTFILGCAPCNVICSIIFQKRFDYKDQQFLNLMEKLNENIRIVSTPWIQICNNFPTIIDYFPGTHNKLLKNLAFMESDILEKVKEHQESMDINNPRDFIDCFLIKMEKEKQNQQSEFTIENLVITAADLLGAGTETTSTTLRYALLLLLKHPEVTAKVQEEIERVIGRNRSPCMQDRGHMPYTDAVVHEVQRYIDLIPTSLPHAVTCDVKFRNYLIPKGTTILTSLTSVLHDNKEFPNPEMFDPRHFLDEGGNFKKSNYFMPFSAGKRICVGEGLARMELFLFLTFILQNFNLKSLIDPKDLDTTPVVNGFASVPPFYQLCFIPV

As to `Cc1c([N+](=O)[O-])cc2c(c1[N+](=O)[O-])C(C)(C)CC2(C)C`, the Potency entry in assay [1], in assay [2], in [3], in [4], in assay [6] and in [7] was “inactive” each time. In addition, the Potency entry in assay [8], in [9], in assay [10], in assay [11] and in [13] was “inactive” each time. The Potency was 54.5 µM (active) in assay [5] and 8.94 µM (active) in assay [12].

Turning to `CC[C@]1(O)CC[C@H]2[C@@H]3CCC4=CCCC[C@@H]4[C@H]3CC[C@@]21C`, the Potency entry in assay [3], in [4], in [15], in assay [6], in assay [7] and in [8] was “inactive” in each case. The Potency result in assay [9] and in assay [10] was “inactive” each time. Also, the Potency was 23.7 µM (active) in assay [5], 14.1 µM (active) in assay [14], 8.91 µM (active) in assay [16] and 12.3 µM (active) in assay [11].

On to `O.O.O.O.O.O.O=S(=O)([O-])[O-].[Ni+2]`, for which the Potency result in assay [1], in assay [2], in assay [3] and in [17] was “inactive” in each case.

Turning to `C[C@]12Cc3cn[nH]c3C[C@@H]1CC[C@@H]1[C@@H]2CC[C@@]2(C)[C@H]1CC[C@]2(C)O`, the Potency result in [1], in assay [3], in assay [4], in [6], in assay [7] and in assay [8] was “inactive” each time. For the same compound, the Potency entry in assay [9], in [12] and in [17] was “inactive” in each case. Besides, the Potency in [5] was 9.44 µM (active); in assay [11], 0.776 µM (active); in assay [18] it was 0.977 µM (active).

`CCOP(=O)(Sc1ccccc1)Sc1ccccc1`: the Potency entry in [1], in assay [4], in assay [17] and in [13] was “inactive” in each case. In addition, the Potency was 34.4 µM (active) in [5]; 3.99 µM (active) in assay [6]; 17.8 µM (active) in assay [7]; 894 nM (active) in assay [8]; 56.4 µM (active) in assay [10]; 8.94 µM (active) in assay [11]. Besides, the Potency was 28.3 µM (active) in assay [18] and 10 µM (active) in [12].

In the case of `Cc1ccccc1OP(=O)(Oc1ccccc1C)Oc1ccccc1C`, the Potency entry in assay [1], in assay [3], in assay [4], in [6], in [7] and in assay [8] was “inactive” throughout. Also, in [13], the Potency entry is “inactive”. Moreover, the results for the Potency in [5], in assay [11] and in [18] were 27.4 µM (active), 1.6 µM (active) and 5.66 µM (active), respectively.

Regarding `O=C1C[C@@H]2OCC=C3CN4CC[C@]56c7ccccc7N1[C@H]5[C@H]2[C@H]3C[C@H]46`, the Potency result in [1] and in assay [3] was “inactive” in each case.

On to `C1=CCC=C1`, for which the Potency entry in assay [2], in assay [3], in assay [4] and in assay [17] was “inactive” in each case.
